CYP2C19 inhib – blockers of cytochrome P450 2C19 activity – biochemical, luminescence, ADME assay, primary screen; P33261; AID 778, 2007; CYP2C19 Supersomes, luciferin-H EGE luminescence, 30 min; inhibition, % at 5 µM; actives 21% (n = 96,000);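 active = CYP2C19 inhibition above a set limit at 5 µM in the primary screen, cut at about 50% in these data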;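 note: plate controls were negative control wells for no effect and 2.5 mM tranylcypromine positive control for full effect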
Measles CPE – compounds protecting cells from measles virus cytopathic effect, primary screen, measles RdRp inhibitor project, single point, MLSMR library, absorbance | Measles virus-infected cells, CPE protection | protection (pct of control), % at 4 µM | actives 1.5% (n = 140,000) | AID 841, 2007; in the data active = protection mostly above about 24%, no sharp cut-off; inactive = mostly below about 26%
CYP2C9 inhib – blockers of cytochrome P450 2C9 activity – biochemical, luminescence, ADME assay, primary screen | CYP2C9 Supersomes, luciferin-H conversion | inhibition, % at 5 µM | actives 20% (n = 96,000) | AID 777, 2007;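 active = blocking of liver enzyme CYP2C9 beyond about 50% at 5 µM, limit read from the data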
Target sequence (P11712 whole entry, looked up): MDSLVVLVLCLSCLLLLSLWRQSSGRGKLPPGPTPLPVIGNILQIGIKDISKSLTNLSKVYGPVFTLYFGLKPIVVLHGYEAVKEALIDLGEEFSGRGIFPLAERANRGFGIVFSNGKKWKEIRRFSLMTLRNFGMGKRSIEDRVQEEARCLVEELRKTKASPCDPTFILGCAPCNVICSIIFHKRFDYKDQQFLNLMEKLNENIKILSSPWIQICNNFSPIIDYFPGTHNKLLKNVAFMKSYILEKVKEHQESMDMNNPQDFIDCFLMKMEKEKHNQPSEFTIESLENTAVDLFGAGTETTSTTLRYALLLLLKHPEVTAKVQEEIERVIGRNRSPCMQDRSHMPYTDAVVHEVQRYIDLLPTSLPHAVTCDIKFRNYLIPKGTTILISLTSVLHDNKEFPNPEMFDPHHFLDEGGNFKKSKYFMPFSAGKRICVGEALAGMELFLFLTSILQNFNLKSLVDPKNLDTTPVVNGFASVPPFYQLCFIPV
CYP2C19 act – human CYP2C19 activators, primary screen, biochemical, luminescence | Cytochrome P450 2C19 (Homo sapiens), P33261 | recombinant CYP2C19, luciferin-H EGE luminescence; hits give high values; 0 = fully inhibited enzyme, 1 = untreated enzyme | activation factor at 5 µM | 96,000 tested, under 10 active | AID 1025, 2008;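 active = activation factor of at least 2 at 5 µM in the primary screen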;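 note: 0 = wells with 2.5 mM tranylcypromine and 1 = vehicle-only wells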
CYP2C9 act – human CYP2C9 activators, primary screen, biochemical, luminescence | AID 1024, 2008 | actives 1.4% (n = 96,000) | activation factor at 5 µM | recombinant CYP2C9, luciferin-H conversion; hits give high values; factor 1 = untreated enzyme, 0 = blocked | Cytochrome P450 2C9 (Homo sapiens), P11712;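 active = activation factor of 2 or more for CYP2C9 at a 5 µM dose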;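 note: 0 = sulfaphenazole-blocked wells and 1 = vehicle-only wells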
Starred values were filed as active, the others as inactive; . = not tested or not shown. An excerpt weighted towards active compounds, which were near 22% of everything screened.

SMILES	CYP2C19 inhib	Measles CPE	CYP2C9 inhib	CYP2C19 act	CYP2C9 act
CCOC(=O)c1ccc(Cn2c(-c3ccccc3)nnc2-c2ccccc2)o1	30.8	22.6	58.3*	0.7	0.4
c1ccc(OCc2nn3c(-c4ccco4)nnc3s2)cc1	67.0*	16.4	49.3	0.3	0.5
CCOC(=O)c1c(NC(=O)c2ccco2)sc(C(=O)N2CCCC2)c1C	44.1	3.6	56.2*	0.6	0.4
O=C(CSc1ccccn1)Nc1cccc(NC(=O)CSc2ccccn2)n1	12.7	2.2	55.4*	0.9	0.4
O=C(C1CC1)N1CCc2cc(Br)cc(S(=O)(=O)NCC3COc4ccccc4O3)c21 (configuration not stated)	91.2*	4.4	58.7*	0.1	0.4
COCCNC(=O)c1c[nH]n2c(=O)cc(C3CCN(C(=O)OC(C)(C)C)CC3)nc12	8.7	12.6	62.2*	0.9	0.4
COc1ccc(OC)c2[nH]c(=O)c(CCNC(=O)C(C)C)cc12	15.1	14.4	-16.0	0.8	1.2
CC(=O)c1cc(F)c(N2CCN(CCC#N)CC2)cc1C	.	7.3	.	.	.
CCOC(=O)C1(CC)CC(CSc2nc3ccccc3[nH]2)OC1=O (configuration not stated)	51.8*	15.5	81.6*	0.5	0.2
CCC(=O)Nc1ccc2oc(-c3cccc(C)c3)nc2c1	83.4*	6.3	-22.8	0.2	1.2
Cc1nn(Cc2ccc(Cl)cc2Cl)c(C)c1NC(=O)Cn1nc([N+](=O)[O-])c(Cl)c1C	-11.1	11.2	8.3	1.1	0.9
CC(C)(C)C(=O)O/N=C1/C(=O)N(c2ccccc2)c2ccccc21	7.4	0.9	15.3	0.9	0.8
COC(=O)/C=C1\N/C(=N\c2nc(C)cc(C)n2)N(c2ccc(C)cc2)C1=O	.	5.7	.	.	.
Cc1csc2c(=O)n3c(nc12)CCCCC3	21.5	3.8	23.1	0.8	0.8
CCOC(=O)c1c(C)[nH]c(C)c1C(=O)CSc1nnc(-c2cc(OC)c(OC)c(OC)c2)o1	15.3	2.5	26.4	0.8	0.7
Cc1ccc2[nH]c(=O)c(C(c3nnnn3C(C)(C)C)N3CCN(C(=O)c4ccco4)CC3)cc2c1 (configuration not stated)	-4.6	9.3	23.1	1	0.8
O=C(/C=C\Nc1ccccn1)c1ccc(Cl)cc1	24.0	3.3	-23.6	0.8	1.2
COc1cc(C2Nc3ccccc3C(=O)N2c2ccc(Cl)cc2)c(Cl)cc1OCC(=O)O (configuration not stated)	.	4.6	.	.	.
CC(C)n1nc(C(=O)Nc2nnc(SCc3c(Cl)cccc3Cl)s2)c2ccccc2c1=O	66.4*	2.7	86.4*	0.3	0.1
Cc1nn(-c2ccccc2)c(Cl)c1/C=N/Nc1ccc(S(=O)(=O)Nc2ccccc2C(=O)O)cc1[N+](=O)[O-]	4.6	4.8	69.1*	1	0.3
O=C(c1cccc(Cl)c1)N1CCN(c2ccccn2)CC1	89.8*	5.6	79.4*	0.1	0.2
Cc1ccsc1/C=N/NC(=O)CSCc1ccc(Cl)cc1	51.4*	6.5	22.4	0.5	0.8
c1coc(-c2nnc3sc(-c4cccs4)nn23)c1	63.7*	5.0	45.3	0.4	0.5
c1ccc(C2=NNC(=NC3CC3)SC2)cc1	84.2*	13.6	54.2*	0.2	0.5
C=CCNC(=S)Nc1ccc(Br)cc1F	.	16.9	.	.	.
SMILES	CYP2C19 inhib	Measles CPE	CYP2C9 inhib	CYP2C19 act	CYP2C9 act
C=CCn1c(=N)c(C(=O)OCC)cc2c(=O)n3cc(C)ccc3nc21	11.3	.	9.1	0.9	0.9
O=C(COC(=O)c1cccnc1Cl)c1cccc(Cl)c1	56.2*	13.1	2.0	0.4	1
O=C1C2C3C=CC(C3)C2C(=O)N1c1ccccc1OS(=O)(=O)c1ccccc1 (configuration not stated)	.	8.3	.	.	.
O=C(Nc1cccc2ncccc12)c1ccc2c(c1)OCCO2	-5.6	15.7	-49.5	1.1	1.5
CCOC(=O)CN1C(=O)C(Sc2n[nH]c(-c3cccc(C)c3)n2)CCc2ccccc21 (configuration not stated)	56.9*	4.5	84.8*	0.4	0.2
O=C(CCNC(=O)c1ccc(Cl)cc1)Nc1ccc(Cl)cc1F	.	18.2	.	.	.
CCOC(=O)C1CCCN(CC(=O)Nc2c(C(=O)OC)[nH]c3ccc(Br)cc23)C1 (configuration not stated)	51.8*	24.6	58.3*	0.5	0.4
O=C(Nc1ccc2c(c1)oc1ccccc12)C1CC1	6.5	4.0	-0.3	0.9	1
CC1=CC(C)(C)Nc2ccc(OC(=O)c3ccco3)cc21	78.0*	8.8	-45.6	0.2	1.5
C=CCn1c(=O)c2ccccc2n2c(SCc3cc(=O)n4ccsc4n3)nnc12	-9.0	66.4*	-3.8	1.1	1
O=C(CNC(=O)c1ccc(Cl)cc1Cl)NCCCn1ccnc1	69.3*	17.4	51.4*	0.3	0.5
Cc1ccc(-c2nc3ccc(NS(=O)(=O)c4ccccc4)cc3[nH]2)o1	99.5*	4.1	100.3*	0	0
Cc1ccc(S(=O)(=O)Nc2ccccc2C=Nc2cccc(C)c2C)cc1	.	5.2	.	.	.
COC(=O)c1c(CSc2ccc(Cl)cc2)noc1C(=O)NCc1ccco1	0.3	6.7	8.9	1	0.9
COc1cc(C(c2sc3nc(C)nn3c2O)N2CCC3(CC2)OCCO3)cc(OC)c1OC (configuration not stated)	38.4	8.6	23.6	0.6	0.8
CC(=O)Oc1ccc2ccccc2c1C(NC(=O)Cc1ccccc1)c1ccc(Cl)cc1 (configuration not stated)	48.3	3.7	63.1*	0.5	0.4
Cc1ccc(C)c(C2=CSC3=NS(=O)(=O)CCN23)c1	4.0	27.1	2.1	1	1
COc1cc2cc(CN(Cc3cccs3)C(=S)Nc3ccc(C)cc3)c(=O)[nH]c2cc1OC	.	30.4*	.	.	.
Cc1ccc(Nc2nc(Oc3ccc(OCc4ccccc4)nn3)nc(N3CCOCC3)n2)cc1	82.2*	2.2	77.1*	0.2	0.2
O=C(Nc1ccc(S(=O)(=O)NC2CCCCC2)cc1)c1ccc(Br)o1	7.9	8.9	23.0	0.9	0.8
CCCC1CC(CSC(=N)N)OC1=O (configuration not stated)	4.2	1.1	-4.4	1	1
O=C(NCc1cccc(Cl)c1)c1cnn2c1NC(c1ccco1)CC2C(F)(F)F (configuration not stated)	49.4	17.2	40.9	0.5	0.6
Clc1cccc(Cl)c1CO/N=C/c1c(-c2ccccc2)nc2n1CCS2	3.8	24.7	72.9*	1	0.3
CCC1(C)Cc2c(sc3nc(NN)n(C)c(=O)c23)CO1 (configuration not stated)	99.0*	3.1	93.9*	0	0.1
COc1cccc(-c2cc(C(=O)Nc3c(C)nn(Cc4ccccc4)c3C)no2)c1	26.7	8.4	53.6*	0.7	0.5
C=CCOC(=O)C1=C(C)Nc2[nH]c(=O)[nH]c(=O)c2C1c1cccc(OC)c1 (configuration not stated)	.	5.6	.	.	.
Cc1ccc(CNC(=O)CCc2c(C)nc3ncnn3c2C)cc1	-6.9	3.4	-8.5	1.1	1.1
CCC(=O)OCC(=O)c1c(N)n(Cc2ccccc2)c(=O)n(C)c1=O	66.0*	12.9	42.3	0.3	0.6
O=C(/C=C/c1ccc(Cl)cc1)NCCc1ccccc1	.	18.8	.	.	.
